High-throughput results (PubChem)
In the library only some 28% were active in any assay of this set; here they are far more common.
CYP2C9 inh: human CYP2C9 inhibition. inhibition, % at 5 µM. hit rate 20% among 96,000. CYP2C9 Supersomes, luciferin-H conversion, luminescence. P11712;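 active means blocking of liver enzyme CYP2C9 beyond about 50% at 5 µM, limit read from the data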
Target sequence (P11712 whole entry, looked up): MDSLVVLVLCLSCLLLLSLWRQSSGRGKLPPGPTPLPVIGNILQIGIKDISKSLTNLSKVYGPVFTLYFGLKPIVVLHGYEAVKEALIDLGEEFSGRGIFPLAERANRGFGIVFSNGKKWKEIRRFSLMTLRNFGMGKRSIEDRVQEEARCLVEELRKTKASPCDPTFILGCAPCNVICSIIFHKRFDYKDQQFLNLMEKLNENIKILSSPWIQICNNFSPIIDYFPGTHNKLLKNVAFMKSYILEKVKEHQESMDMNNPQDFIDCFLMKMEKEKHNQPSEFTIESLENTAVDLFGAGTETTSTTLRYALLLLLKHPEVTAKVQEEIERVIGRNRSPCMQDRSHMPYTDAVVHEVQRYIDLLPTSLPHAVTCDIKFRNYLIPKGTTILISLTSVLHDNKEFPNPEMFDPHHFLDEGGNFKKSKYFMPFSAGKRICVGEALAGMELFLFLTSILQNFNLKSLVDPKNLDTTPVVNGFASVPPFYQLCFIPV
Mac1 fbg enh: increases human CD11b/CD18 adhesion to fibrinogen; P05107+P11215; K562 CD11b/CD18 adhesion to fibrinogen, ATPlite luminescence; activation, % at 10 µM; hit rate 0.07% among 93,000; AID 1499;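 active means 10 µM primary screen giving 50% or more activity, confirmed by 40% or more on retest at that dose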
CYP2C9 activ: activators of human CYP2C9. recombinant CYP2C9, luciferin-H conversion, luminescence; hits give high values; factor 1 = untreated enzyme, 0 = blocked. activation factor at 5 µM. hit rate 1.4% among 96,000;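 active means activation factor of 2 or more for CYP2C9 at a 5 µM dose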
CYP2C19 activ: increases human CYP2C19 enzyme activity. P33261. 96,000 tested, under 10 active. recombinant CYP2C19, luciferin-H EGE luminescence; hits give high values; 0 = fully inhibited enzyme, 1 = untreated enzyme. activation factor at 5 µM. AID 1025;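 active means activation factor of at least 2 at 5 µM in the primary screen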
CD11b adhes inh: inhibitors of human CD11b/CD18 binding to fibrinogen. K562 CD11b/CD18 adhesion to fibrinogen, ATPlite luminescence; Mn2+ added to activate the integrin. inhibition, % at 10 µM. hit rate 0.54% among 93,000;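 active means primary inhibition of 50% or more at 10 µM, then 40% or more on retest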
CYP2C19 inhib: blocks human cytochrome P450 2C19; P33261; CYP2C19 Supersomes, luciferin-H EGE luminescence, 30 min; inhibition, % at 5 µM; hit rate 21% among 96,000; AID 778;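 active means CYP2C19 inhibition above a set limit at 5 µM in the primary screen, cut at about 50% in these data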
Of the large screens only hits and unclear results are named; the others gave an inactive call.

COc1ccc(CNc2nc(-c3cccnc3)nn2C(=O)c2ccco2)cc1	CYP2C9 inh 53.2
CN1C(=O)OC(C)(CCc2ccccc2)C1(C)O (stereo not drawn)	none (no result: Mac1 fbg enh, CD11b adhes inh)
CC(C)Cn1cc(C(=O)NC2CCN(Cc3ccccc3)CC2)c2c3ccccc3n(C)c2c1=O	CYP2C19 inhib 57.3
COc1ccccc1Nc1nc(N)nc(CSCCO)n1	none
COc1ccc(C(=O)n2ccc(C)n2)cc1Br	CYP2C19 inhib 57.0
Cc1ccc(S(=O)(=O)N2CCN(C(=O)c3cc(=O)[nH]c4ccccc34)CC2)c(C)c1	none
N#Cc1c(Cl)cccc1-n1ccnc1	CYP2C9 inh 51.1
COc1ccc(-c2noc(CCCC(=O)NCCc3ccccc3)n2)cc1OC	none (no result: Mac1 fbg enh, CD11b adhes inh)
COc1cc(-c2nc3n(n2)C(c2ccc(F)cc2)C2=C(CCCC2=O)N3)cc(OC)c1OC (stereo not drawn)	none
COc1cc(NS(=O)(=O)c2ccc(Br)cc2)c(OC)cc1NC(=O)c1ccco1	CYP2C9 inh 100.0, CYP2C19 inhib 97.5
CCC(=O)N1CCc2cc(S(=O)(=O)NCCC(=O)N3CC=C(c4ccccc4)CC3)ccc21	none
CCOc1ccc(NC(=O)CSCc2cnn(-c3ccccc3)c2-n2cccc2)cc1	CYP2C9 inh 93.8, CYP2C19 inhib 97.7
Cc1cccc(OCc2nnc(SCC(=O)c3cccs3)n2C)c1C	CYP2C9 inh 53, CYP2C19 inhib 78
CCOC(=O)c1cnc2nc(COc3ccccc3)[nH]n2c1=O	none
COc1ccc2[nH]c(=O)c(CN(CCc3cccc(C)c3)C(C)=O)cc2c1	CYP2C9 inh 63, CYP2C19 inhib 86
CCOC(=O)c1cnc2ccc(C)cc2c1Sc1ccccc1C(=O)OC	none
O=C(COc1ccc(S(=O)(=O)N2CCCC2)cc1Cl)NCc1ccco1	CYP2C9 inh 85
CC(=O)N(C)c1ccc(OCC(O)COc2ccc(N(C)C(C)=O)cc2)cc1	none
Cc1ccc(N(C(C)C(=O)N2CCCCC2)S(C)(=O)=O)cc1C (stereo not drawn)	CYP2C19 inhib 81.7
Cc1ccc(S(=O)(=O)Oc2ccc(/C=C(/NC(=O)c3ccccc3)C(=O)Nc3ccccc3)cc2)cc1	CYP2C9 inh 58.7
CCNC(=O)C1CCCN1S(=O)(=O)c1ccc(OC)cc1 (stereo not drawn)	none
O=c1[nH]c(N2CCOCC2)nc2c1CCCC2	none
FC(F)(F)c1cccc(N2CCN(c3ccc4nnc(-c5ccccc5)n4n3)CC2)c1	none
C=CCn1c(SCc2cc(=O)n3ccsc3n2)nnc1C1CCCCC1	CYP2C19 inhib 87.8
COc1ccc(-c2nc(C#N)c(NCC3CCCO3)o2)cc1 (stereo not drawn)	CYP2C9 inh 68, CYP2C19 inhib 59
Cc1cc(=O)n2nc(N3CCCC3C(=O)NCCCN3CCCCC3)sc2n1 (stereo not drawn)	none
Cc1oc(-c2ccc(Cl)cc2)nc1CN1CCC(C(=O)NCc2cccs2)CC1	none
CCCN1C2=NCCN2c2cc(C)c(C)cc21	none
O=C(CCc1nc2cccnc2n1Cc1ccccc1)NCCc1ccc(Cl)cc1	CYP2C9 inh 69, CYP2C19 inhib 71
O=C(CSc1nc2[nH]ncc2c(=O)n1-c1ccccc1Br)NCc1ccco1	none
Nc1nc(-c2ccc(Br)cc2)cs1	none
CCOC(=O)N1CCC(Nc2c(NCCCN(CC)c3cccc(C)c3)c(=O)c2=O)CC1	none
COc1ccc(CCN(C(=O)c2cccc(F)c2)C2CC(=O)N(c3ccccc3)C2=O)cc1 (stereo not drawn)	none (no result: CYP2C9 inh, CYP2C9 activ, CYP2C19 activ, CYP2C19 inhib)
O=C(c1cccs1)N1CCN(CCc2ccccc2)CC1	CYP2C19 inhib 79
O=C(c1cnn2c(C(F)(F)F)cc(-c3ccco3)nc12)N1CCCCCC1	none
O=C(CCn1cnc2ccccc2c1=O)Nc1ccc(S(=O)(=O)N2CCCC2)cc1	none
CCOC(=O)CC(=O)CSc1[nH]c(=O)cc(C)c1C#N	none
CC(C)(C)NC(=O)c1ccc(Sc2ccccc2)c([N+](=O)[O-])c1	CYP2C9 inh 92.4, CYP2C19 inhib 69.5
CC(=O)c1sc2nc(-c3cccs3)cc(C(F)(F)F)c2c1N	CYP2C9 inh 67, CYP2C19 inhib 58
CCN=C1SC(CC(=O)Nc2ccc(N3CCOCC3)cc2)C(=O)N1CC (stereo not drawn)	none
Cn1c(=O)c2c(nc(CN3CCC(C(N)=O)CC3)n2CCCc2ccccc2)n(C)c1=O	CYP2C9 inh 71, CYP2C19 inhib 59
O=C(COc1ccccc1)NCCc1cn2ccsc2n1	CYP2C19 inhib 84
